This is an account of results in paper PMC7862700, “An all-to-all approach to the identification of sequence-specific readers for epigenetic DNA modifications on cytosine”.

Holding throughout (assay): DAPPL (digital affinity profiling via proximity ligation, sequencing); 10 mM Tris-HCl pH 7.5, 50 mM NaCl, 1 mM DTT, 4% glycerol, room temperature, 30 min; GST-TFs on glutathione beads, 16-mer random dsDNA library, 0.1% formaldehyde crosslink after washing; high values mean tight binding
Holding throughout (settings): protein: recombinant; tags: N-terminal GST; dsDNA, one strand shown

One assay addresses T1, ELK1 (Homo sapiens, UniProt P19419 1-428).
T1 sequence: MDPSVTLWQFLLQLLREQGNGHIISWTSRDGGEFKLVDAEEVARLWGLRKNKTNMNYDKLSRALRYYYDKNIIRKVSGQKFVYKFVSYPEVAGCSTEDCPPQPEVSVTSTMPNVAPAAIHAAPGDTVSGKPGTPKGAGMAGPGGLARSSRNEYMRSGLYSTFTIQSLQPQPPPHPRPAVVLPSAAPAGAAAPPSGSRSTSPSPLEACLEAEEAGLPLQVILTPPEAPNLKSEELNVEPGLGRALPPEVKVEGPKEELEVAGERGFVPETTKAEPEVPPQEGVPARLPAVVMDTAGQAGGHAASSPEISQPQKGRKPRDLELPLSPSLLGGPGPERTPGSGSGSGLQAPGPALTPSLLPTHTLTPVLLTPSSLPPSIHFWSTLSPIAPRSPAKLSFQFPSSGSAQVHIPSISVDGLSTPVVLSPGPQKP
The procedure, abridged:
(§1)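 Beads coated with glutathione captured GST-fused human transcription factors that had been expressed in yeast, and the factors were then given DNA barcodes and pooled with a tag-only sample. The pools were incubated with 200 nmole of a random double-stranded 16-mer DNA library in Tris/NaCl/DTT/glycerol buffer for 30 min at room temperature, washed, crosslinked with 0.1% formaldehyde and proximity-ligated with BsaI/T4 ligase at 37 °C for 1 h. PCR amplification and Illumina NextSeq500 sequencing came last. Binding signal is each hexamer's read frequency for a factor divided by its frequency for the tag-only sample.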

The target in another assay is T2, GABPA (Homo sapiens, UniProt Q06546 1-454).
T2 sequence: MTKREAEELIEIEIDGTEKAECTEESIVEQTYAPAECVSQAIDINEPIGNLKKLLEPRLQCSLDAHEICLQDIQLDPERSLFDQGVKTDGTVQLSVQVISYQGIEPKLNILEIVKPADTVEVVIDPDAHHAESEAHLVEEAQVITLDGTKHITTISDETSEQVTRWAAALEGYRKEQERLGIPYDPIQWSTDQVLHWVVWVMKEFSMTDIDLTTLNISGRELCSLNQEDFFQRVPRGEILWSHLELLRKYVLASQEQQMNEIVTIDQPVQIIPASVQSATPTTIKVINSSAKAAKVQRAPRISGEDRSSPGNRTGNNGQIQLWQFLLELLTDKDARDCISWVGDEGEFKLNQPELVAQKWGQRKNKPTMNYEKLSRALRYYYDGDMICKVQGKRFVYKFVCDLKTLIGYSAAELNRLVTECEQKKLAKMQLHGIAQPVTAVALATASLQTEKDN
Summed up:
as §1

The target in a further assay is T3, ERG (Homo sapiens, UniProt P11308 1-479).
T3 sequence: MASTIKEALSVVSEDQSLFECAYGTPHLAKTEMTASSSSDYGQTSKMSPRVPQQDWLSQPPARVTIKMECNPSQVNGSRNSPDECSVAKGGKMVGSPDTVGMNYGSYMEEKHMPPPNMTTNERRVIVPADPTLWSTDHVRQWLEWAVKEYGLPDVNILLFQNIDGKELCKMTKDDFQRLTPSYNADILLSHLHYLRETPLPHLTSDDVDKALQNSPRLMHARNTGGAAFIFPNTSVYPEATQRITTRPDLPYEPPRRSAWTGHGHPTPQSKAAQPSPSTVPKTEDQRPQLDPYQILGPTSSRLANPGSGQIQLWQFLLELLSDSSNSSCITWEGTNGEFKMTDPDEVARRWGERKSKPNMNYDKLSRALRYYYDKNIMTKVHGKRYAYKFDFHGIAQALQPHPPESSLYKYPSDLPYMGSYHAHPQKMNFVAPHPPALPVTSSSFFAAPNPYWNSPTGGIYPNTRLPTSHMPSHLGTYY
The procedure, abridged: as §1

The target of another assay is ELF1 (Homo sapiens, UniProt P32519 1-619). The procedure, abridged: as §1
Sequence of ELF1 (P32519 whole entry): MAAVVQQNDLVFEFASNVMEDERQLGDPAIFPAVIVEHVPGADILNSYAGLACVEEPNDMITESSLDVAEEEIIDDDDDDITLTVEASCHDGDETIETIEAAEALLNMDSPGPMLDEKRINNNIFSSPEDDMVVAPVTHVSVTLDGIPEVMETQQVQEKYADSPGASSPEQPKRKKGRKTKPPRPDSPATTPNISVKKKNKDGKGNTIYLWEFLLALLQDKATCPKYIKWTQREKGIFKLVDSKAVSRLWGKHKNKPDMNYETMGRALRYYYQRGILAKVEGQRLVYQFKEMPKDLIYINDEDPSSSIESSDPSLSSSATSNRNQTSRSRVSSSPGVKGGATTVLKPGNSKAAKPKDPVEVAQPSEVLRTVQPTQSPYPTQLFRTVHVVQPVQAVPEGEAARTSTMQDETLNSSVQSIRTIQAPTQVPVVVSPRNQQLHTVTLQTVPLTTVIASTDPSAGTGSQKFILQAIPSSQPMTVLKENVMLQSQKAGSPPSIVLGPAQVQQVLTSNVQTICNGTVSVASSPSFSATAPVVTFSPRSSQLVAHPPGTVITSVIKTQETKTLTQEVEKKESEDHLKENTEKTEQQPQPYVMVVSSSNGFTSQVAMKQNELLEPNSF
In a further assay the target is SPI1 (Homo sapiens, UniProt P17947 1-270). Summed up:
as §1

A further assay has as its target ETV5 (Homo sapiens, UniProt P41161 1-510). Summed up:
as §1

A further assay addresses ELF4 (Homo sapiens, UniProt Q99607 1-663). Summed up: as §1
For another assay, the target named is T4, ERF (Homo sapiens, UniProt P50548 1-548).
T4 sequence: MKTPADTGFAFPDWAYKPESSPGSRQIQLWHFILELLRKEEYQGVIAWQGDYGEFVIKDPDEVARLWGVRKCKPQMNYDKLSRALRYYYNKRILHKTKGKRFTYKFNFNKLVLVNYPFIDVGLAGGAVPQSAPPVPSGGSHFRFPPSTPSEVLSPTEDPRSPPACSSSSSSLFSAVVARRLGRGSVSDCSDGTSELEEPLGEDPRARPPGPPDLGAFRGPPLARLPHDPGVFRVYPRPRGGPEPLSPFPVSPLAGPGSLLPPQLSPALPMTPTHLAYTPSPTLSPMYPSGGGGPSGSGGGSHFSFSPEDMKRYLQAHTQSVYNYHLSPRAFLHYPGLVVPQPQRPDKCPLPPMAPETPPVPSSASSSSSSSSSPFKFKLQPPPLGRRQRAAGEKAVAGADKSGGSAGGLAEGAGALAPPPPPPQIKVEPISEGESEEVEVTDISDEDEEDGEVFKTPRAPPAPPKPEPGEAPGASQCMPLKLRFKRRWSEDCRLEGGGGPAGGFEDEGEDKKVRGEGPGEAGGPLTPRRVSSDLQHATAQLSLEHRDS
Summed up:
as §1

A further assay addresses T5, ETV3L (Homo sapiens, UniProt Q6ZN32 1-361).
T5 sequence: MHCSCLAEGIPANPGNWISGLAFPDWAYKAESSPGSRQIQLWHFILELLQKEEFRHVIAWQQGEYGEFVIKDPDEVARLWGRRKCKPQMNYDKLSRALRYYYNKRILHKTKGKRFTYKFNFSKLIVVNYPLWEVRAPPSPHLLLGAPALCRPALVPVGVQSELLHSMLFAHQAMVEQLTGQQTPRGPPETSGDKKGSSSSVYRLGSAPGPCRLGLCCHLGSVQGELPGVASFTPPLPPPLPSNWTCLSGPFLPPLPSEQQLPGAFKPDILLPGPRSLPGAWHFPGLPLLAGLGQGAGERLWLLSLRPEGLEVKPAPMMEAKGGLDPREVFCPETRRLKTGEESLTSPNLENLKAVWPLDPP
Summed up: as §1

The target in a further assay is T6, ETS2 (Homo sapiens, UniProt P15036 1-469).
T6 sequence: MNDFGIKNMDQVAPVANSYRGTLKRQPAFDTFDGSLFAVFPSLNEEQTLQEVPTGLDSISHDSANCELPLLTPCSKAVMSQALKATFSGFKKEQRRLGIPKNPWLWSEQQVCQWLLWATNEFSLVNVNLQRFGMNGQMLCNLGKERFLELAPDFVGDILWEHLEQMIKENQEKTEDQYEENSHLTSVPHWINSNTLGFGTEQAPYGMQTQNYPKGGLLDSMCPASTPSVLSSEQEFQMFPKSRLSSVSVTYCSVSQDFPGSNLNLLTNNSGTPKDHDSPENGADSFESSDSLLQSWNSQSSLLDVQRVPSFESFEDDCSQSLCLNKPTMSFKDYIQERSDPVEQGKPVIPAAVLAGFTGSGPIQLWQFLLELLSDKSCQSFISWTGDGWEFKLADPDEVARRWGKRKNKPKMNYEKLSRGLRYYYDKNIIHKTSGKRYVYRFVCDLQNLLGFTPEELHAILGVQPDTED
Summed up:
as §1

For the next assay, the target named is T7, ETV3 (Homo sapiens, UniProt P41162-2 1-143).
T7 sequence: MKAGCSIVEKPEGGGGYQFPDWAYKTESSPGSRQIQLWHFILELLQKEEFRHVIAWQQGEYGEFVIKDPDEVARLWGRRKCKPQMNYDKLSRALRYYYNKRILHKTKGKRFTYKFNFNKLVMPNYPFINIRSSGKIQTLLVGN
Summed up: as §1

In a further assay the target is T8, EHF (Homo sapiens, UniProt Q9NZC4 1-300).
T8 sequence: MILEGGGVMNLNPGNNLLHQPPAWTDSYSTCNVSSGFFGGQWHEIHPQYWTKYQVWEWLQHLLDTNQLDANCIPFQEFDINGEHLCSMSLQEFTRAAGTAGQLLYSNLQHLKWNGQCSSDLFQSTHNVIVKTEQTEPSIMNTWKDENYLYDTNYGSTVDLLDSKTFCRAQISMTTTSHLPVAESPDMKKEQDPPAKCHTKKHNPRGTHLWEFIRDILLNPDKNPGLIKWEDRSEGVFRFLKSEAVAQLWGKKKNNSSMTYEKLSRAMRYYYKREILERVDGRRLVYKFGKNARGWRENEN
The procedure, abridged: as §1

A further assay deals with T9, FEV (Homo sapiens, UniProt Q99581 1-238).
T9 sequence: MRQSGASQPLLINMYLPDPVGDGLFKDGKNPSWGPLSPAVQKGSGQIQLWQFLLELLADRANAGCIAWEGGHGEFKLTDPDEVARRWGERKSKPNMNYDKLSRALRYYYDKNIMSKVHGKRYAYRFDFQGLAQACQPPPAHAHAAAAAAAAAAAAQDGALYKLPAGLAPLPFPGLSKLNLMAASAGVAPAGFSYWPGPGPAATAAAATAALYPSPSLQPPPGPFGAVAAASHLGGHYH
The procedure, abridged: as §1

The next assay addresses T10, ELK4 (Homo sapiens, UniProt P28324-2 1-405).
T10 sequence: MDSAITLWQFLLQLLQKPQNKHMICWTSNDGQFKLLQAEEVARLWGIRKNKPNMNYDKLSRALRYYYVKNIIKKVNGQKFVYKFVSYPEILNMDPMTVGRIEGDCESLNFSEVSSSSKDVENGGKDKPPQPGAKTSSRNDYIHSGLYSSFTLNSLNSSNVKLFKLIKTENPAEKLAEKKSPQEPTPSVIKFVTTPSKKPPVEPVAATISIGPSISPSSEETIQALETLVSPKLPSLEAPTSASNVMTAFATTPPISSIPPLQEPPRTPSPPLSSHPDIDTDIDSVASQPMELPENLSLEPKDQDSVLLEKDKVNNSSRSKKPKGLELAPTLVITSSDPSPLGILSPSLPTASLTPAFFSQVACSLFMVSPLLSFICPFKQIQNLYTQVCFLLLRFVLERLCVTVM
Summed up:
as §1

Another assay addresses ETV1 (Homo sapiens, UniProt P50549 1-477). The procedure, abridged:
as §1

In another assay the target is T11, ETV7 (Homo sapiens, UniProt Q9Y603 1-341).
T11 sequence: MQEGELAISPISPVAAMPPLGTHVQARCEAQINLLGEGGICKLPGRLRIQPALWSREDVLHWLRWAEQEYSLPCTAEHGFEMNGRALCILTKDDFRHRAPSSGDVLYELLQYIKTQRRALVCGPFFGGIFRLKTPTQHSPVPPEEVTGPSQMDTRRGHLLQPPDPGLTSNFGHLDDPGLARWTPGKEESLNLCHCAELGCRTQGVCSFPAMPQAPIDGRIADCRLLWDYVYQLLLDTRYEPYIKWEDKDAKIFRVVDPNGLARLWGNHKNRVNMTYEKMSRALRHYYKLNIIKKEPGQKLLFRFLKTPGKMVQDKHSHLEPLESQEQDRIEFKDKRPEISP
Summed up:
as §1

The next assay concerns the target ETV6 (Homo sapiens, UniProt P41212 1-452). The procedure, abridged:
as §1

Sequence of ETV5 (P41161 whole entry): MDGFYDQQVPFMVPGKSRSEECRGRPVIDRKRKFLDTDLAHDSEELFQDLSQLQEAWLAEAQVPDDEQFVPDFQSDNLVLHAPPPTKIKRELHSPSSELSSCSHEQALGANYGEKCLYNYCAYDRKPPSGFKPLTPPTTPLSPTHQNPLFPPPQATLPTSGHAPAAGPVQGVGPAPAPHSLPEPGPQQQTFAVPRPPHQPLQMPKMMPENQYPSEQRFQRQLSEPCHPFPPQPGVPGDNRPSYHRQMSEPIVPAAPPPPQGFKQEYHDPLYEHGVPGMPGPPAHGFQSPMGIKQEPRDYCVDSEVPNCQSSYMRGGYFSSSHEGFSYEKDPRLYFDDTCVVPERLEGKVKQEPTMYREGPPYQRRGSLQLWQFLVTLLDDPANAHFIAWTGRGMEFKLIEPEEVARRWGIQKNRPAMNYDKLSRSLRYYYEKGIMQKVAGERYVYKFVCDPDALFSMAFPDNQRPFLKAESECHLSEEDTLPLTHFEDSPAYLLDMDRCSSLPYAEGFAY
Sequence of ELF4 (Q99607 whole entry): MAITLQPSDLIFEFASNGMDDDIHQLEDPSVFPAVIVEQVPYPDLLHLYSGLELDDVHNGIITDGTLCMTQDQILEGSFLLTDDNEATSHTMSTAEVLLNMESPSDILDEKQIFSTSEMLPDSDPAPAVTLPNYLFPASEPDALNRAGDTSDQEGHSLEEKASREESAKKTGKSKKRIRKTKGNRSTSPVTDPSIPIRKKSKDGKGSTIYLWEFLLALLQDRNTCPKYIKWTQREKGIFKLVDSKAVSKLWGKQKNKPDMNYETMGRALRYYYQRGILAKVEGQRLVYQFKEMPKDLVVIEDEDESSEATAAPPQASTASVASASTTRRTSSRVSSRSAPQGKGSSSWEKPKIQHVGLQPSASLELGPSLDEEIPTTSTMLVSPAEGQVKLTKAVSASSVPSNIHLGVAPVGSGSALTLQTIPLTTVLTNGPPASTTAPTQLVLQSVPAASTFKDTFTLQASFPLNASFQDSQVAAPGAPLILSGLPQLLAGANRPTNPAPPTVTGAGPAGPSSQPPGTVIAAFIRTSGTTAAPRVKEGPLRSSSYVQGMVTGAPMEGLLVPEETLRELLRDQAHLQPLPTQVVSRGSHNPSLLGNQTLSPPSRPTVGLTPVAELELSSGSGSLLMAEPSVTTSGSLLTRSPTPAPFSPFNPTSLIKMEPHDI
Sequence of ETV1 (P50549 whole entry): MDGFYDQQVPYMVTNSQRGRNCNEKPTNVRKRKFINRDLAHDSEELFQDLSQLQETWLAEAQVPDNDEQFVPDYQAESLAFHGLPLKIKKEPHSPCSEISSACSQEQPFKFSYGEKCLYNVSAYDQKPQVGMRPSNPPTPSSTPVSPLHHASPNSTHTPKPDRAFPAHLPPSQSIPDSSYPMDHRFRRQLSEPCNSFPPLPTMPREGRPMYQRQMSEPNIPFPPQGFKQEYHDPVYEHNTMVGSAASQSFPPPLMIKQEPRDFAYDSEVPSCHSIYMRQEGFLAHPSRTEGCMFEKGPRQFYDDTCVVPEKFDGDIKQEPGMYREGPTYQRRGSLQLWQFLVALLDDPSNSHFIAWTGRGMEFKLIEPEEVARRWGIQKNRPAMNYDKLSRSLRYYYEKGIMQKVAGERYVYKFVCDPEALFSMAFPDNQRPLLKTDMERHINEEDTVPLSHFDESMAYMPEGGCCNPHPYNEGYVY
Sequence of ETV6 (P41212 whole entry): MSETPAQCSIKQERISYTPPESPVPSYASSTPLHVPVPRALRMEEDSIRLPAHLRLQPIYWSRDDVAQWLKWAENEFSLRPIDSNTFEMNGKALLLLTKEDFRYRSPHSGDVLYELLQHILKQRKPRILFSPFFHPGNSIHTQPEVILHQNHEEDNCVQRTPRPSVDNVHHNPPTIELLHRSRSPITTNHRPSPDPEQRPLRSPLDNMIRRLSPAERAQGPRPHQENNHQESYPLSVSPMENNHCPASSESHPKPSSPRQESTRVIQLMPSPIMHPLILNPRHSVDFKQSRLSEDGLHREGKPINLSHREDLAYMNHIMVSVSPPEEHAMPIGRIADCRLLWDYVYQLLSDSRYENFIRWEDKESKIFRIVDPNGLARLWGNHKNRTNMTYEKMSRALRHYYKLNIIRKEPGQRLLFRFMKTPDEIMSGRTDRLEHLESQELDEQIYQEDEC

With CCCAAG, the binding signal is 1.07 fold enrichment (6-mer frequency, TF over GST control) with ELK1; 1.07 fold enrichment (6-mer frequency, TF over GST control) with GABPA; 1.04 fold enrichment (6-mer frequency, TF over GST control) with ERG; 1.06 fold enrichment (6-mer frequency, TF over GST control) in the assay with ELF1; 1.03 fold enrichment (6-mer frequency, TF over GST control) with SPI1; 1.01 fold enrichment (6-mer frequency, TF over GST control) with ETV5. Besides, the binding signal in the assay with ELF4 is 1.03 fold enrichment (6-mer frequency, TF over GST control); with ERF, 1.06 fold enrichment (6-mer frequency, TF over GST control); with ETV3L, 1.01 fold enrichment (6-mer frequency, TF over GST control); with ETS2, 1 fold enrichment (6-mer frequency, TF over GST control); in the assay with ETV3, 1.03 fold enrichment (6-mer frequency, TF over GST control).

As to TCACCG, the binding signal in the assay with ELK1 is 1.16 fold enrichment (6-mer frequency, TF over GST control); in the assay with GABPA it was 1.2 fold enrichment (6-mer frequency, TF over GST control); with ERG, 1.14 fold enrichment (6-mer frequency, TF over GST control); with ELF1 it was 1.11 fold enrichment (6-mer frequency, TF over GST control); with EHF, 1.05 fold enrichment (6-mer frequency, TF over GST control); with SPI1, 1.06 fold enrichment (6-mer frequency, TF over GST control). Also, the binding signal in the assay with FEV was 1.18 fold enrichment (6-mer frequency, TF over GST control); with ETV5, 1.13 fold enrichment (6-mer frequency, TF over GST control); in the assay with ELF4, 1.21 fold enrichment (6-mer frequency, TF over GST control); with ELK4, 1.04 fold enrichment (6-mer frequency, TF over GST control); in the assay with ETV1 it was 1.15 fold enrichment (6-mer frequency, TF over GST control); in the assay with ERF it was 1.05 fold enrichment (6-mer frequency, TF over GST control). Moreover, the binding signal is 1.09 fold enrichment (6-mer frequency, TF over GST control) with ETV3L; 1.15 fold enrichment (6-mer frequency, TF over GST control) with ETS2; 1.02 fold enrichment (6-mer frequency, TF over GST control) in the assay with ETV7; 1.05 fold enrichment (6-mer frequency, TF over GST control) with ETV3; 1.03 fold enrichment (6-mer frequency, TF over GST control) with ETV6.

GCAAAC: the binding signal with ELK1 is 1.03 fold enrichment (6-mer frequency, TF over GST control); in the assay with GABPA it was 1.01 fold enrichment (6-mer frequency, TF over GST control); with ELF1, 1.01 fold enrichment (6-mer frequency, TF over GST control); with SPI1, 1.07 fold enrichment (6-mer frequency, TF over GST control); with ETV5, 1.01 fold enrichment (6-mer frequency, TF over GST control); in the assay with ELF4 it was 1.06 fold enrichment (6-mer frequency, TF over GST control). Also, the binding signal is 1.02 fold enrichment (6-mer frequency, TF over GST control) with ELK4; 1.03 fold enrichment (6-mer frequency, TF over GST control) with ETV1; 1.01 fold enrichment (6-mer frequency, TF over GST control) in the assay with ERF; 1.05 fold enrichment (6-mer frequency, TF over GST control) with ETV3L; 1.04 fold enrichment (6-mer frequency, TF over GST control) with ETV3; 1.06 fold enrichment (6-mer frequency, TF over GST control) with ETV6.
